Laboratory results published in the supplement of paper PMC12669032.
Values without a mark were called inactive.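 Rule for the calls: active = AUC reduced over 20% with Padj below 0.05 in at least 2 of 3 replicates; inactive = otherwise.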

What was measured:
Roseburia intestinalis = assay: growth AUC relative to DMSO control (median of replicates) (fraction); higher = more growth (less inhibition), active = hit call of the paper; details: 20 µM; 24 h
Summary of the method: (§1)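 Starting at OD600 0.05, gut bacterial monocultures in mGAM were grown anaerobically at 37 °C with 20 µM compound (1% DMSO) under pierced gas-permeable seals. OD600 was read every hour for 24 h, and the lowest OD of each curve was set to 0. Area under the growth curve was normalised to the plate median of solvent-only wells, or to row and column medians on the industrial chemical plate, and the median of three biological replicates grown on separate days is given.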

Streptococcus salivarius = assay: as above; details: 20 µM; 24 h
Summary of the method: as §1

Row | SMILES | growth AUC (Roseburia intestinalis) | growth AUC (Streptococcus salivarius)
1 | CCCCC(CC)COC(=O)COc1ccc(Cl)cc1C (centres undefined) | 0.93 | 0.978
2 | CC(C)(NC(=O)C(Br)C(C)(C)C)c1ccccc1 (centres undefined) | 0.964 | 0.96
3 | CN(C)c1ccc(N=NS(=O)(=O)[O-])cc1.[Na+] | 1.03 | 1.01
4 | CCc1cccc(C)c1N(C(=O)C(=O)O)[C@@H](C)C(=O)O | 0.973 | 0.943
5 | CC(C)CNC(=O)N1CCNC1=O | 1.1 | 0.995
6 | CCSC(=O)COc1ccc(Cl)cc1C | 0.969 | 0.915
7 | S=C([S-])NCCNC(=S)[S-].[Zn+2] | 0.975 | 0.97
8 | O=S(Cc1ccc(Cl)cc1)c1ccc(Cl)cc1 (centres undefined) | 1.01 | 0.984
9 | O=C(O)Cc1c[nH]c2ccccc12 | 1.1 | 1.01
10 | c1ccc(Nc2ccccc2)cc1 | 1.01 | 1.02
11 | O=C1NCCN1 | 1.24 | 1.02
12 | CCOC(N)=O | 1.05 | 1.01
13 | Oc1ccccc1O | 1.1 | 0.987
14 | O=C(Nc1ccc(F)cc1)c1cccc(Oc2cccc(C(F)(F)F)c2)n1 | 0.918 | 0.956
15 | COC(=O)COc1ccc(Cl)cc1C | 0.975 | 1.01
16 | O=C(O)CCCc1c[nH]c2ccccc12 | 0.96 | 1

Row | SMILES | growth AUC (Roseburia intestinalis) | growth AUC (Streptococcus salivarius)
17 | O=C(Nc1ccc(Cl)cc1C(O)c1ccccc1)c1ccncc1 (centres undefined) | 0.994 | 1
18 | N#CC(=NOCC1OCCO1)c1ccccc1 | 0.968 | 0.976
19 | O=C(O)COc1ccc(Cl)cc1CO | 0.945 | 0.932
20 | Cc1cc(C2CC2)nc(Nc2ccc(O)cc2)n1 | 1.01 | 1.01
21 | CC(C)OC(=O)N[C@H](C(=O)N[C@H](C)c1nc2ccc(F)cc2s1)C(C)C | 0.975 | 0.959
22 | C#CCOc1cc(-n2nc(C(C)(C)C)oc2=O)c(Cl)cc1Cl | 0.909 | 0.963
23 | CO/N=C(/C(=O)O)c1ccccc1CO/N=C(\C)c1cccc(C(F)(F)F)c1 | 1.01 | 0.915
24 | CON(C(=O)c1cc(C)oc1C)C1CCCCC1 | 1.09 | 0.989
25 | O=[N+]([O-])c1ccc(O)cc1 | 1.14 | 1
26 | CCOc1ccc(NC(=O)OC(C)C)cc1OCC | 1 | 0.975
27 | COC1CCC2(CC1)NC(=O)C(c1cc(C)ccc1C)=C2OC1OC(CO)C(O)C(O)C1O (centres undefined) | 1 | 1.01
28 | CN(C)C(=O)Nc1ccc(Cl)c(Cl)c1 | 1.03 | 1.01
29 | COC(=O)CC(NC(=O)[C@@H](NC(=O)OC(C)C)C(C)C)c1ccc(Cl)cc1 (some centres undefined) | 0.975 | 0.953
30 | Cc1cccc(C)c1N(C(=O)CCl)C1CCOC1=O (centres undefined) | 1.08 | 0.86
31 | Cc1cc(N(C)C)nc(Cl)n1 | 1.01 | 1.04
32 | CNC(=O)Sc1ccc(OS(C)(=O)=O)cc1 | 0.992 | 0.937
